The values below come from publication PMC7862700, “An all-to-all approach to the identification of sequence-specific readers for epigenetic DNA modifications on cytosine”.

Test in all cases: DAPPL (digital affinity profiling via proximity ligation, sequencing); 10 mM Tris-HCl pH 7.5, 50 mM NaCl, 1 mM DTT, 4% glycerol, room temperature, 30 min; GST-TFs on glutathione beads, 16-mer random dsDNA library, 0.1% formaldehyde crosslink after washing; high values mean tight binding
In one experiment the target is T1, FEV (Homo sapiens, UniProt Q99581 1-238).
T1 sequence: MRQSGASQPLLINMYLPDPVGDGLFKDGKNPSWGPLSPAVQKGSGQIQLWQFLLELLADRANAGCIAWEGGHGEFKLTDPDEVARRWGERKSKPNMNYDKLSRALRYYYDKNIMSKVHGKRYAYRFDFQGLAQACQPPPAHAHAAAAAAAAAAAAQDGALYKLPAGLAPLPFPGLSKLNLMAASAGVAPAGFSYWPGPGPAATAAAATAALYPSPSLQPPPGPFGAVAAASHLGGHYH
To be noted: protein: recombinant; tags: N-terminal GST; dsDNA, one strand shown. A digest of the protocol:
(§1)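 Binding signal is given per hexamer as its read frequency for a factor divided by its frequency in the tag-only sample. GST-fused human transcription factors were expressed in yeast, captured on glutathione beads, barcoded with DNA and pooled with that sample, then incubated with 200 nmole of a 16-mer random double-stranded DNA library in Tris/NaCl/DTT/glycerol buffer for 30 min at room temperature. The pools were then washed, crosslinked, proximity-ligated, amplified by PCR and sequenced on an Illumina NextSeq500.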

Another experiment concerns the target ETV5 (Homo sapiens, UniProt P41161 1-510). To be noted: protein: recombinant; tags: N-terminal GST; dsDNA, one strand shown. A digest of the protocol:
as §1

The target in another experiment is HSF1 (Homo sapiens, UniProt Q00613 1-529). To be noted: protein: recombinant; tags: N-terminal GST; chain copies: 3; dsDNA, one strand shown. A digest of the protocol:
as §1

In the next experiment the target is T2, SPIC (Homo sapiens, UniProt Q8N5J4 1-248).
T2 sequence: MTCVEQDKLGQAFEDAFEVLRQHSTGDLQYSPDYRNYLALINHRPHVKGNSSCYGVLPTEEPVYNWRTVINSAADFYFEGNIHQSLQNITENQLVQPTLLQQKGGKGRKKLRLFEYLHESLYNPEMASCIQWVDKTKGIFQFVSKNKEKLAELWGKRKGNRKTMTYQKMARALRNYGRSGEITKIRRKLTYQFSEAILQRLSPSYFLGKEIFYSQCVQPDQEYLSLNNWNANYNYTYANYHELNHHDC
To be noted: protein: recombinant; tags: N-terminal GST; dsDNA, one strand shown. A digest of the protocol:
as §1

A further experiment has as its target ELF4 (Homo sapiens, UniProt Q99607 1-663). To be noted: protein: recombinant; tags: N-terminal GST; dsDNA, one strand shown. A digest of the protocol:
as §1

The target of the next experiment is T3, ELK4 (Homo sapiens, UniProt P28324-2 1-405).
T3 sequence: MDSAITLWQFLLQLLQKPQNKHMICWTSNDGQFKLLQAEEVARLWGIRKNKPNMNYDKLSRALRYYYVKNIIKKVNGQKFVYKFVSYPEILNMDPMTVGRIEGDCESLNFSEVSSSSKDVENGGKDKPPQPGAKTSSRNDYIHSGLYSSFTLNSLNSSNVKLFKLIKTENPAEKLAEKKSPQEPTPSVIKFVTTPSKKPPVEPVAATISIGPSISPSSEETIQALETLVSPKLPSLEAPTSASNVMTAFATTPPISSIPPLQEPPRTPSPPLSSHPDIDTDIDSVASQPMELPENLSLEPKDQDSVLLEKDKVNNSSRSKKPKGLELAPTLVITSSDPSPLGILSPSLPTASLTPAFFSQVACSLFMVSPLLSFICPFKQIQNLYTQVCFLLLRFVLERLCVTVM
To be noted: protein: recombinant; tags: N-terminal GST; dsDNA, one strand shown. A digest of the protocol: as §1

For a further experiment, the target named is T4, ETV2 (Homo sapiens, UniProt O00321 1-342).
T4 sequence: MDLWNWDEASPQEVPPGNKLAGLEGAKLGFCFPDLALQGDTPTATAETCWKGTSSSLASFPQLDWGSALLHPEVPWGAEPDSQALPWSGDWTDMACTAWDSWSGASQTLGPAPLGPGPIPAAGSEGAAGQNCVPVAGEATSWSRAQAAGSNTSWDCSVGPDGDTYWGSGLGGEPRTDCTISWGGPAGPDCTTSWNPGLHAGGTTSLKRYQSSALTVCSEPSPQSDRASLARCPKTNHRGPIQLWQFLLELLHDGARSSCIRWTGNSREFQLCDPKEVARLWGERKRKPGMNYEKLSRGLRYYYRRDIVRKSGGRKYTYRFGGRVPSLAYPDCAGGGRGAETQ
To be noted: protein: recombinant; tags: N-terminal GST; dsDNA, one strand shown. A digest of the protocol:
as §1

The next experiment addresses T5, ELF3 (Homo sapiens, UniProt P78545 1-371).
T5 sequence: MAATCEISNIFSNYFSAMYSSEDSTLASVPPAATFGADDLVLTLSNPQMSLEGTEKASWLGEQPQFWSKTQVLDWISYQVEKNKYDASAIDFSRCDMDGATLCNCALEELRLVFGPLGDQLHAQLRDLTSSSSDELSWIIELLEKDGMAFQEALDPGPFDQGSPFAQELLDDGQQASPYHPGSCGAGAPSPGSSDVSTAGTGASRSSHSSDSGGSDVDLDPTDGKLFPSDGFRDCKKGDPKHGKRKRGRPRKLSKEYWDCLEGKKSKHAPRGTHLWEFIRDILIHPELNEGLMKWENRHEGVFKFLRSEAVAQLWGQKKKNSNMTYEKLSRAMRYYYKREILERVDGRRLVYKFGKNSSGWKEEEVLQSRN
To be noted: protein: recombinant; tags: N-terminal GST; dsDNA, one strand shown. A digest of the protocol: as §1

Another experiment deals with CRX (Homo sapiens, UniProt O43186 1-299). To be noted: protein: recombinant; tags: N-terminal GST; dsDNA, one strand shown. A digest of the protocol:
as §1

Another experiment deals with ETV1 (Homo sapiens, UniProt P50549 1-477). To be noted: protein: recombinant; tags: N-terminal GST; dsDNA, one strand shown. A digest of the protocol:
as §1

The next experiment concerns the target T6, ERF (Homo sapiens, UniProt P50548 1-548).
T6 sequence: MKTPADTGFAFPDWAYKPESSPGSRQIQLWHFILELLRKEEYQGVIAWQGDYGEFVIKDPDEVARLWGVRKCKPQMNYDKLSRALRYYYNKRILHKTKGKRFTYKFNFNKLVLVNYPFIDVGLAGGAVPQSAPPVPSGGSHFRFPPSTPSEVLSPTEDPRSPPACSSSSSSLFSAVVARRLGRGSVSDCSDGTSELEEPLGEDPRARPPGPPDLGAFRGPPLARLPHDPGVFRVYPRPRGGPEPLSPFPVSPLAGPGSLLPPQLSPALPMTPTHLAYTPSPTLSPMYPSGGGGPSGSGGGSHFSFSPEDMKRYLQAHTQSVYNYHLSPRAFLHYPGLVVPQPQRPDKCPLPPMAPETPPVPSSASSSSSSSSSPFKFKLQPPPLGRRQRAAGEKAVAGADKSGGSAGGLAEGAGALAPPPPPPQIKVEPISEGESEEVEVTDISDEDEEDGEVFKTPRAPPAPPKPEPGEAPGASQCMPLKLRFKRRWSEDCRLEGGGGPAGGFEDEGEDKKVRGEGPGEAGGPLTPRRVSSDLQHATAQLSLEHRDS
To be noted: protein: recombinant; tags: N-terminal GST; dsDNA, one strand shown. A digest of the protocol: as §1

In a further experiment the target is T7, ETV3L (Homo sapiens, UniProt Q6ZN32 1-361).
T7 sequence: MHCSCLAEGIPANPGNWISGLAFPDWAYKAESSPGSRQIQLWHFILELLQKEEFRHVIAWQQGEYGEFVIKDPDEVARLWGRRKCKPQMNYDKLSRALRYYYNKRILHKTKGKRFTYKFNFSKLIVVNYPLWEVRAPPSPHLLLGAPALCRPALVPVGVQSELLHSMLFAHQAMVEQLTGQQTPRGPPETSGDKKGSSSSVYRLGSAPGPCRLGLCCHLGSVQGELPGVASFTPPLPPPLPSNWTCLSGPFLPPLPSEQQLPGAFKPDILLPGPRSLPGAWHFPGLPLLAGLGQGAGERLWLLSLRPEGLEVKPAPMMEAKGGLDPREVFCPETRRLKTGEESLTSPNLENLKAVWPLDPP
To be noted: protein: recombinant; tags: N-terminal GST; dsDNA, one strand shown. A digest of the protocol:
as §1

Another experiment deals with T8, ETS2 (Homo sapiens, UniProt P15036 1-469).
T8 sequence: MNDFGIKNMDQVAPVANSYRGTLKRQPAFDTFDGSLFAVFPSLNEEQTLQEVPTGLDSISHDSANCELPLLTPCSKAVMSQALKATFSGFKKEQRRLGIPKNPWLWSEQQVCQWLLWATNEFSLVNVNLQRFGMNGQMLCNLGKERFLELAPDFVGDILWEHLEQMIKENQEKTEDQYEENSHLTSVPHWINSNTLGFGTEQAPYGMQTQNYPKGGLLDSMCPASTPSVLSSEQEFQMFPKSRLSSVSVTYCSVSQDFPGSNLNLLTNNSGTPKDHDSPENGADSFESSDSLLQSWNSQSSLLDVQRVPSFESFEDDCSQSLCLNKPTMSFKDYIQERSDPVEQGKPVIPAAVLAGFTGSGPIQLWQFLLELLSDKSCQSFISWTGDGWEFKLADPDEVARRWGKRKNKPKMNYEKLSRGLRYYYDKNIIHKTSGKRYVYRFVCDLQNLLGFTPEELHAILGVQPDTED
To be noted: protein: recombinant; tags: N-terminal GST; dsDNA, one strand shown. A digest of the protocol: as §1

Another experiment addresses T9, SPDEF (Homo sapiens, UniProt O95238 1-335).
T9 sequence: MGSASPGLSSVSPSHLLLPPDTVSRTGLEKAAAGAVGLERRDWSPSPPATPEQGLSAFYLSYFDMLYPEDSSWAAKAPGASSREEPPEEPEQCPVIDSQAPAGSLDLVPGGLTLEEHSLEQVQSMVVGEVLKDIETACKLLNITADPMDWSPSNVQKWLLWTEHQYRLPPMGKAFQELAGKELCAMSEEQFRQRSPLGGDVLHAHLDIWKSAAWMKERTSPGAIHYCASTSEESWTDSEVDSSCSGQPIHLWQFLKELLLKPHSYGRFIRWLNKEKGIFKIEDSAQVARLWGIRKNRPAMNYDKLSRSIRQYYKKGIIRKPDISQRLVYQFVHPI
To be noted: protein: recombinant; tags: N-terminal GST; dsDNA, one strand shown. A digest of the protocol:
as §1

The target in a further experiment is T10, ETV7 (Homo sapiens, UniProt Q9Y603 1-341).
T10 sequence: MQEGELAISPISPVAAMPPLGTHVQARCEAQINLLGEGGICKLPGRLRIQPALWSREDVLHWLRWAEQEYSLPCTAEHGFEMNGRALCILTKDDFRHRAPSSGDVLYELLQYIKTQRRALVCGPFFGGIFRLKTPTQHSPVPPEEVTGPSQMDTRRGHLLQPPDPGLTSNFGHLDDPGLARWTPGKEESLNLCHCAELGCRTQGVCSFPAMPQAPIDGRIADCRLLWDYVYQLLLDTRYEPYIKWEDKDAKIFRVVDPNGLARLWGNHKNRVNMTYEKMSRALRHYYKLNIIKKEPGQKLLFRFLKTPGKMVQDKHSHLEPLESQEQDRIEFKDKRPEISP
To be noted: protein: recombinant; tags: N-terminal GST; dsDNA, one strand shown. A digest of the protocol:
as §1

A further experiment has as its target T11, ELF5 (Homo sapiens, UniProt Q9UKW6-2 1-255).
T11 sequence: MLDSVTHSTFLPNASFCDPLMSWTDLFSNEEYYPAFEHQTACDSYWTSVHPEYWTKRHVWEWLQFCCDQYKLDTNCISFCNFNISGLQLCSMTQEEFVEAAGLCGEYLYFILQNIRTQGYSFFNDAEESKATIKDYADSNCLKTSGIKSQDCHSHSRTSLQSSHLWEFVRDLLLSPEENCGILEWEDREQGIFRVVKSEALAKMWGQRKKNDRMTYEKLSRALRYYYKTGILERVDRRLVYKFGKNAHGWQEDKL
To be noted: protein: recombinant; tags: N-terminal GST; dsDNA, one strand shown. A digest of the protocol:
as §1

The next experiment addresses T12, ETV3 (Homo sapiens, UniProt P41162-2 1-143).
T12 sequence: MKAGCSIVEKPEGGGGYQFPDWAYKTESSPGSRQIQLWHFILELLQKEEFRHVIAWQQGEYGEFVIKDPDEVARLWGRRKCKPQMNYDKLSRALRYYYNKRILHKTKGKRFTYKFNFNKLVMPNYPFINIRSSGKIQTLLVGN
To be noted: protein: recombinant; tags: N-terminal GST; dsDNA, one strand shown. A digest of the protocol: as §1

The next experiment addresses ETV6 (Homo sapiens, UniProt P41212 1-452). To be noted: protein: recombinant; tags: N-terminal GST; dsDNA, one strand shown. A digest of the protocol:
as §1

Sequence of HSF1 (Q00613 whole entry): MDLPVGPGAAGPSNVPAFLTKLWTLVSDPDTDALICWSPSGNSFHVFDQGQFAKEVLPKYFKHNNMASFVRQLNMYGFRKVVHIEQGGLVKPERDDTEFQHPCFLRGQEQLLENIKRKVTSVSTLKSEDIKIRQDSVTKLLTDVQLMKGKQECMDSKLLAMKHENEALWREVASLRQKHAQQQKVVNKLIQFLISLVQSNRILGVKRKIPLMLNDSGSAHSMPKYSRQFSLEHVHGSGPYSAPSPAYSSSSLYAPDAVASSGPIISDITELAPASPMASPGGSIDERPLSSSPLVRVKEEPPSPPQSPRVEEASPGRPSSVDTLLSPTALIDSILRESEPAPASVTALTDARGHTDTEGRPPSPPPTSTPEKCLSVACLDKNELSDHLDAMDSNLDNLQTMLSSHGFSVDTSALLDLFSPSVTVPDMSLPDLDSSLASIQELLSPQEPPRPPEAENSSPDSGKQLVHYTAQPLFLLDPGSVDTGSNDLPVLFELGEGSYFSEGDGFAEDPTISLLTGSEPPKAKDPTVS
Sequence of ELF4 (Q99607 whole entry): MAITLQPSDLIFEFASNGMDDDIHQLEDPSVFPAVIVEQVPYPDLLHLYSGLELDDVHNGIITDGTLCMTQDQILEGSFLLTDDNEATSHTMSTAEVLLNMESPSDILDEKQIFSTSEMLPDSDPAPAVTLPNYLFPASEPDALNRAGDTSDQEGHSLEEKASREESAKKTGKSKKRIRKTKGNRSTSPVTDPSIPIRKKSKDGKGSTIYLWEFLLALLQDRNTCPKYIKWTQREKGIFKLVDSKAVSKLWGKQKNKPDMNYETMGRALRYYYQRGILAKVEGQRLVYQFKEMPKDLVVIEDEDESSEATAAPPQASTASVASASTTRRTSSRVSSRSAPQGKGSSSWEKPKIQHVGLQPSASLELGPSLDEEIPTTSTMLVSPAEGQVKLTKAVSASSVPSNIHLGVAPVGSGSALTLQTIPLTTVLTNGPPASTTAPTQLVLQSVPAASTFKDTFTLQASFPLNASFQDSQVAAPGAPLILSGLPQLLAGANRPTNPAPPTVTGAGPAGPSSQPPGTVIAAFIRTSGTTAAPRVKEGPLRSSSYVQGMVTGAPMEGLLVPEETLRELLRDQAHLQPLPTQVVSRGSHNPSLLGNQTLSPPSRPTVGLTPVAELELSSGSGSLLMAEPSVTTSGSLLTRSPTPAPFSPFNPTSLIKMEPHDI
Sequence of ETV1 (P50549 whole entry): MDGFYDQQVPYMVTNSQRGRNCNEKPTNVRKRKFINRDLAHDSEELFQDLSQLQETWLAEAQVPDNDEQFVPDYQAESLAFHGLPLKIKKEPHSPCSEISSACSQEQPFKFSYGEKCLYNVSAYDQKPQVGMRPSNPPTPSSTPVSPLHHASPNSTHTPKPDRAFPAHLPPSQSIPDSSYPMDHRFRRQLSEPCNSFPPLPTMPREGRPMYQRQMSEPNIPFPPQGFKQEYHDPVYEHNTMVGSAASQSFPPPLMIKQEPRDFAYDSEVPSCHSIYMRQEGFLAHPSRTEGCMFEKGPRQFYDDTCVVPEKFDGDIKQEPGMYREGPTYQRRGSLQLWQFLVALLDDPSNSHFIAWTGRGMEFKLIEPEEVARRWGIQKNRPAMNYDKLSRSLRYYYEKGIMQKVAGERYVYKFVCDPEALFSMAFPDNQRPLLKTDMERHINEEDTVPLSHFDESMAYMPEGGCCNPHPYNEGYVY
Sequence of ETV6 (P41212 whole entry): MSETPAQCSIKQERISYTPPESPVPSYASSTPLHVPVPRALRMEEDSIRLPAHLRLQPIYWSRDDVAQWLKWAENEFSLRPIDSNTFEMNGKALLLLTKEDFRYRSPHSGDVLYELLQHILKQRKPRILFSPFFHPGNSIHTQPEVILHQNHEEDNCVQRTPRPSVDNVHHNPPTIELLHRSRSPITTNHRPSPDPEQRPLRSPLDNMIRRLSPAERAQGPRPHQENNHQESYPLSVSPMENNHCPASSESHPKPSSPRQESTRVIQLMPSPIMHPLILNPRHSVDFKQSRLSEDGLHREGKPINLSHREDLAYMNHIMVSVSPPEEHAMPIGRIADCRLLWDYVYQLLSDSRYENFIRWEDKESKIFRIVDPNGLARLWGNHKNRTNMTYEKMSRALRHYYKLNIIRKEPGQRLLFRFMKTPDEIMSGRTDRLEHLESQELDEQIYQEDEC
Sequence of ETV5 (P41161 whole entry): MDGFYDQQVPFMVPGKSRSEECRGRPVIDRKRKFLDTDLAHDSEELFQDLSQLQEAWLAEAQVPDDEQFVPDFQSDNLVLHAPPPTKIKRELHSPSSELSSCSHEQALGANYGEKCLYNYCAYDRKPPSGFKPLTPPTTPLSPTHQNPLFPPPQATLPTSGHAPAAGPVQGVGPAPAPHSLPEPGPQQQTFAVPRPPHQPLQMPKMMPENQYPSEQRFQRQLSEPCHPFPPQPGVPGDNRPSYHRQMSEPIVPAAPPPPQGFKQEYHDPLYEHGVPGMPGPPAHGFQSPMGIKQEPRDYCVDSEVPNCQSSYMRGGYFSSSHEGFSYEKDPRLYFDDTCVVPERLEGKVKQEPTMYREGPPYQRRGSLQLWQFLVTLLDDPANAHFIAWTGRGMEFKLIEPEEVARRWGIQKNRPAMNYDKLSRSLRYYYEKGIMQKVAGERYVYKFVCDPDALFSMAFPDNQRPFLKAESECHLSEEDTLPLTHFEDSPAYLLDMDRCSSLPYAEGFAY
Sequence of CRX (O43186 whole entry): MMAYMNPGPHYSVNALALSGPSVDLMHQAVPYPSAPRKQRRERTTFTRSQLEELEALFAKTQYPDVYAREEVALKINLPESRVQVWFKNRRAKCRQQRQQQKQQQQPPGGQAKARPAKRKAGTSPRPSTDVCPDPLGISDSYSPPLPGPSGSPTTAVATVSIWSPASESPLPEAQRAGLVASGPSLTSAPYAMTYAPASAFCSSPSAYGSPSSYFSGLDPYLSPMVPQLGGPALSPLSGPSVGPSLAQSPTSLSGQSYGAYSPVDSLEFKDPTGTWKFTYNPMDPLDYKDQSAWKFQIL

For CTCTTC, the binding signal with FEV is 1.73 fold enrichment (6-mer frequency, TF over GST control); with ETV5, 1.76 fold enrichment (6-mer frequency, TF over GST control); with HSF1, 1.25 fold enrichment (6-mer frequency, TF over GST control); with SPIC it was 1.69 fold enrichment (6-mer frequency, TF over GST control); with ELF4, 1.68 fold enrichment (6-mer frequency, TF over GST control); in the experiment with ELK4 it was 1.66 fold enrichment (6-mer frequency, TF over GST control). Further, the binding signal is 1.71 fold enrichment (6-mer frequency, TF over GST control) in the experiment with ETV2; 1.67 fold enrichment (6-mer frequency, TF over GST control) in the experiment with ELF3; 1.21 fold enrichment (6-mer frequency, TF over GST control) with CRX; 1.71 fold enrichment (6-mer frequency, TF over GST control) with ETV1; 1.62 fold enrichment (6-mer frequency, TF over GST control) with ERF; 1.89 fold enrichment (6-mer frequency, TF over GST control) in the experiment with ETV3L. For the same sequence, the binding signal with ETS2 was 1.65 fold enrichment (6-mer frequency, TF over GST control); in the experiment with SPDEF it was 1.59 fold enrichment (6-mer frequency, TF over GST control); with ETV7, 1.56 fold enrichment (6-mer frequency, TF over GST control); with ELF5 it was 2.07 fold enrichment (6-mer frequency, TF over GST control); in the experiment with ETV3, 1.75 fold enrichment (6-mer frequency, TF over GST control); with ETV6, 1.84 fold enrichment (6-mer frequency, TF over GST control).
